High-throughput results: PubChem, National Center for Advancing Translational Sciences (NCATS)
The list is not random: actives were taken first. Their share in the collection is about 10%.
JMJD2A Tudor: qHTS Assay for Inhibitors of JMJD2A-Tudor Domain; Lysine-specific demethylase 4A (Homo sapiens), O75164; AlphaScreen JMJD2A-Tudor / H3K4me3 peptide binding; Potency, µM (top dose mostly 114 µM), most hits filed as inhibitors; 4.4% of 390,000 active; AID 504339, 2011; further: nearly all actives have a fitted effect of over 50% in size
HP1b binding inh: HTS for Inhibitors of HP1-beta Chromodomain Interactions with Methylated Histone Tails | Chromobox protein homolog 1 (Homo sapiens), P83916 | AlphaScreen HP1-beta / biotin-H3K9me3 peptide binding | Potency, µM (doses to about 114 µM), actives largely listed as inhibitors | 0.56% of 390,000 active | AID 540317, 2011; further: nearly all actives have a fitted effect of over 70% in size
Target sequence (P83916 whole entry, looked up): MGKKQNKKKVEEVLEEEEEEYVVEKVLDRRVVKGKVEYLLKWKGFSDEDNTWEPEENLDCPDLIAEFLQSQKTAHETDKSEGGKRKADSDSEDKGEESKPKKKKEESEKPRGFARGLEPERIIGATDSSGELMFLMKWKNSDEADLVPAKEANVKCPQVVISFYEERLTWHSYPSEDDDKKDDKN
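HP1-beta protein (50 nM final) preincubated 30 min at room temperature with biotinylated H3(1-18)K9me3 peptide (50 nM) in PBS pH 7.4, 0.01% Tween-20, then compound added for 30 min. AlphaScreen streptavidin donor/nickel chelate acceptor beads (10 ug/mL final), 30 min dark, luminescence read.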
L3MBTL1 inh: qHTS Assay for the Inhibitors of L3MBTL1; Lethal(3)malignant brain tumor-like protein 1 (Homo sapiens), Q9Y468; AlphaScreen L3MBTL1–H3K9me1 peptide binding; Potency, µM (top dose mostly 57.1 µM), hits mostly inhibitors; 0.66% of 230,000 active; further: nearly all actives have a fitted effect of over 60% in size
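Read-out is AlphaScreen signal from streptavidin donor and nickel chelate acceptor beads (10 ug/mL final each) bridging L3MBTL1 (50 nM) and biotinylated K9-monomethylated H3(1-15) peptide (75 nM), after 30 min compound exposure at room temperature.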
BAZ2B inh: qHTS Assay for Inhibitors of BAZ2B; AlphaScreen BAZ2B-H3K14Ac peptide displacement; 4.4% of 360,000 active; Bromodomain adjacent to zinc finger domain protein 2B (Homo sapiens), Q9UIF8; Potency, µM (highest dose often 114 µM), actives largely listed as inhibitors; further: nearly all actives have a fitted effect of over 60% in size
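BAZ2B (50 nM) with biotin-H3(5-23)K14Ac peptide (50 nM) in PBS pH 7.4, 0.01% Tween-20, preformed 30 min, then compound 30 min at room temperature; top concentration 110uM. AlphaScreen streptavidin donor/nickel chelate acceptor beads (10 ug/mL final), 20 min dark, signal read.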
GLS inh: qHTS for Inhibitors of Glutaminase (GLS). Potency, µM (top dose mostly 45.5 µM), usual class: inhibitors. GLS enzymatic activity, qHTS titration. 0.21% of 410,000 active
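hKGA; 45 mM KH2PO4 pH 8.2 + 0.02% Tween-20; cpd via pin tool; 1 mM Gln soln; GluOx/HRP/Amplex Red; RT 30 min; fluor. t0 & final.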
G9a inh: qHTS Assay for Inhibitors of Histone Lysine Methyltransferase G9a | Histone-lysine N-methyltransferase EHMT2 (Homo sapiens), Q96KQ7 | G9a H3K9 monomethylation, AlphaScreen, 2 h | Potency, µM (series often up to 102 µM), usual class: inhibitors | 8.8% of 350,000 active; further: nearly all actives have a fitted effect of over 75% in size
Target sequence (Q96KQ7 913-1193 limits assumed): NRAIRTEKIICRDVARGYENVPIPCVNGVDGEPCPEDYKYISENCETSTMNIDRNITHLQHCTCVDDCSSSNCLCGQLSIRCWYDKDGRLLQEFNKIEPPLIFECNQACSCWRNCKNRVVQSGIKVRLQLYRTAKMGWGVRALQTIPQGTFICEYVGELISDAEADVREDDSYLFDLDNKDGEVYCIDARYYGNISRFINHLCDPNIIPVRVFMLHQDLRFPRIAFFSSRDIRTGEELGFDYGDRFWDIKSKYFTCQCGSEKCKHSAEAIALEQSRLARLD
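Methyltransferase reactions run at room temperature for 2 h (20 nM enzyme, 500 nM biotin-H3K9 peptide, 20 uM SAM) after a 15 min compound preincubation; product detected by AlphaScreen beads and anti-H3K9me1 antibody.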
A number is an active result; n = inactive; u = inconclusive; x = not tested or not shown; ! = a repeat was not active; [ ] = dose if it differs, or a comment. The call rests on the fitted dose curve; in most records, active means well fitted curve in the direction sought with a large enough effect; inconclusive means small, poorly fitted or top-dose-only effect, or another doubt; inactive means no such curve, though single readings can be large; an effect the other way counts as inactive or inconclusive.

SMILES	JMJD2A Tudor	HP1b binding inh	L3MBTL1 inh	BAZ2B inh	GLS inh	G9a inh
Cc1c(O)c(CN2CCCC2)cc2c1oc(=O)c1ccccc12	u	n	n	n	n	22µM
Cc1cccc(N2C(=O)CC(Cn3nc(C)cc3C)C2=O)c1 (stereo not given)	n	n	x	n	n	n
COc1ccc(C(=S)N2CCNCC2)cc1	n	n	x	n	n	n
FC(F)Oc1ccc(NC(=S)NNc2ccnc3cc(Cl)ccc23)cc1	u	u	n	u	n	39.8µM
O=C(CNC(=O)c1ccc(Br)o1)Nc1ccc(F)c(S(=O)(=O)N2CCOCC2)c1	n	n	n	n	n	44.7µM
CN(C)c1ccc(C(c2nnnn2C(C)(C)C)N2CCN(C(=O)c3ccco3)CC2)cc1 (stereo not given)	n	n	n	n	n	10µM
CC(C)N(C(C)C)S(=O)(=O)c1ccc(N2CCc3ccccc3C2)nc1	n	n	x	n	n	u
COC(=O)CSc1nc(-c2cccs2)ccc1C#N	n	n	n	n	n	32µM
O=C(/C=C/c1ccco1)Oc1cc(Br)cc(/C=N/NC(=O)c2ccccc2O)c1	n	n	n	n	n	n
COc1cccc(-n2c(=O)c3sc4ccccc4c3n(CC(=O)NC3CCCCC3)c2=O)c1	n	n	x	n	n	n
Cc1nc2cccnc2n1-c1cccc(C(=O)N2CCN(c3cccc(Cl)c3)CC2)c1	n	n	x	n	n	n
Cc1cc(O)c(C(C)C)cc1N=Cc1ccc(N(C)C)cc1	50.1µM	44.7µM	x	x	n	x
Cc1cccc(C(=O)Nc2cccc(C(=O)OCc3cc(=O)n4nc(C5CC5)sc4n3)c2)c1	n	n	x	n	n	n[12.7 µM]
Oc1ccc2ccccc2c1N=Nc1ccc(F)cc1	2.24µM	5.62µM	u	2.24µM	n	2µM
O=C(O)c1cccc(S(=O)(=O)N2CCN(C(c3ccccc3)c3ccccc3)CC2)c1	n	n	n	u	n	35.5µM
C=C1C2CC[C@@]3(C)C(c4ccoc4)OC(=O)C[C@@]13OC1CC(OC(C)=O)C(C)(C)C(CC(=O)OC)[C@@]12C (stereo not given in full)	x	x	x	x	x	n[2.33 µM]
O=C(NCCc1ccccc1)c1ccc(Cn2c(SCc3ccccc3F)nc3cccnc32)cc1	n	n	x	n	n	n
Nc1cc2c(cc1N)-c1ccccc1C2	8.91µM	n	x	x	n	x
O=c1c(-c2ccc(Cl)cc2)nc2cnc(N3CCNCC3)nc2n1-c1ccccc1	x	x	x	x	x	n[0.501 µM]
O=C1NC2=C(CCc3ccccc32)C(c2ccc(Br)cc2)N1 (stereo not given)	n	n	x	n	n	35µM
COc1cccc(CCC(=O)N(C)C2CCCN(Cc3ccccc3F)C2)c1 (stereo not given)	n	n	n	n	n	n
Cc1ccc(-n2ncc(C(=O)NCCc3ccsc3)c2C2CCN(C(=O)OC(C)(C)C)CC2)cc1C	n	n	x	n	n	n
COc1cnc(-c2ccccn2)nc1Oc1c(C)cccc1C	n	n	u	22µM	n	u
Cc1ccccc1-c1nc(CS(=O)CC(=O)NCc2ccc3c(c2)OCO3)c(C)o1 (stereo not given)	n	n	x	n	n	u
COc1ccccc1C(=O)O/N=C1/CCCc2c1ccc(OC)c2[N+](=O)[O-]	n	n	n	n	n	50.1µM
SMILES	JMJD2A Tudor	HP1b binding inh	L3MBTL1 inh	BAZ2B inh	GLS inh	G9a inh
CC1CCN(C(=O)COC(=O)CSc2ccc(C(N)=O)cc2[N+](=O)[O-])CC1	n	n	n	n	n	n[2.33 µM]
Cc1cccc(C)c1OCCCn1c(CCNC(=O)C2CCCCC2)nc2ccccc21	n	n	x	n	n	n
O=C1CCc2cc(S(=O)(=O)NC(C(=O)Nc3ccc(F)cc3)c3ccccc3)ccc2N1 (stereo not given)	n	u	x	n	n	n
COc1ccc(-c2cc(C(=O)OCC(=O)N(C)C)c3ccccc3n2)cc1	n	n	n	n	n	n[12.7 µM]
Cc1nn(-c2ccccc2Cl)c(Cl)c1/C=N/Nc1cccc(C(=O)O)c1	n	n	u	u	n	8.91µM
CCCN1CCC(=NNc2ccc(S(N)(=O)=O)cc2[N+](=O)[O-])CC1	n	n	n	n	n	14µM
O=C(O)c1cn(-c2ccc(N3CCCC3)c(F)c2)c2c(F)c(F)c(F)cc2c1=O	u	n	x	n	n	45µM
COc1ccc(S(=O)(=O)NCCSCc2ccco2)cc1OC	n	n	x	56µM	n	n[12.7 µM]
O=C(Nc1c(C(=O)O)[nH]c2ccccc12)c1cccc(C(F)(F)F)c1	n	u	n	n	n	u
NC(=O)[C@@H]1CC2(CC(c3cccc(NC(=O)[C@H]4CCC(=O)N4)c3)=NO2)CN1C(=O)COc1ccc(Cl)cc1 (stereo not given in full)	u	n	x	79µM	n	u
COCCCn1c(=O)c2sccc2n2c(CCCC(=O)Nc3cc(C)cc(C)c3)nnc12	n	n	x	n	n	n
CC(=O)Nc1ccc(S(=O)(=O)N(C)CC(=O)OCC(=O)N2CCc3ccccc32)cc1	n	n	x	n	n	50.1µM
CCCCCCOc1ccc(N2C(=O)CC(NCc3ccc(S(N)(=O)=O)cc3)C2=O)cc1 (stereo not given)	n	n	n	n	n	n
O=C(Cc1ccc(Cl)cc1)NNC(=S)NC(=O)c1cccnc1	n	n	n	n	n	x
COC(=O)C1=C(C)NC(=O)C1(NC(=O)c1ccc(Cl)cc1)C(F)(F)F (stereo not given)	n	n	x	n	n	n
CCOc1ccc(CNC(=O)Cn2cc3c(n2)-c2c(oc(C(=O)N4CCOCC4)c2C)CC3)cc1	56µM	n	x	u	n	u
O=C(COc1ccccc1F)N1N=C(c2cccs2)CC1c1ccco1 (stereo not given)	14µM	n	n	u	n	50µM
Clc1cccc(N2CCN(CCNc3nc4ccccc4n4cnnc34)CC2)c1	u	n	n	n	n	n
Cc1c(C(=O)OC(C)C(C)C[N+](C)(C)C)oc2ccccc12 (stereo not given)	56.2µM	n	x	n	u	12.6µM
CCOc1ccc(C(=O)Nc2ccc(C(=O)OCc3cc(=O)n4c(C)csc4n3)cc2)cc1	n	n	x	n	n	n
CCOC(=O)c1c(N2C(=O)CC(Sc3ccccc3C(=O)O)C2=O)sc2c1CCCC2 (stereo not given)	u	n	n	50.1µM	n	x
